Compound activity (PubChem BioAssay)
D1 PAM = Potentiators of Human D1 Dopamine Receptor: qHTS; actives 0.036% (n = 360,000); D(1A) dopamine receptor (Homo sapiens), P21728; HEK293 TREx D1 cells, calcium flux, dopamine EC20 potentiation; potentiation, % at 10 µM; in the data active = potentiation above about 30%; note: 0% is about no effect
Target sequence (P21728 whole entry, looked up): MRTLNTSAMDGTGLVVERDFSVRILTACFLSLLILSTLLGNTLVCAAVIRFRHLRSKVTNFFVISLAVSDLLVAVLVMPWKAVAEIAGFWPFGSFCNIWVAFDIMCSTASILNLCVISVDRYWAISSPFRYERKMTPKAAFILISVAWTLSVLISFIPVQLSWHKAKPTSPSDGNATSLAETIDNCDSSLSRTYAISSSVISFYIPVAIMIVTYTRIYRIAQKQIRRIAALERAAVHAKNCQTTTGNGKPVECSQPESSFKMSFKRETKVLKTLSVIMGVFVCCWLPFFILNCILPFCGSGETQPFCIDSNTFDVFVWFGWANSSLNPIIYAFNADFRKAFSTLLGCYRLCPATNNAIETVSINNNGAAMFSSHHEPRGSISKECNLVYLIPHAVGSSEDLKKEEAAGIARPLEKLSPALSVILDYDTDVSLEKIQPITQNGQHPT
D3 ag = qHTS of D3 Dopamine Receptor Agonist: qHTS; max activation, %; actives 0.58% (n = 410,000); D(3) dopamine receptor (Homo sapiens), P35462; AID 652048, 2013; D3R DiscoveRx beta-arrestin cells, luminescence, 90 min; in the data active = max activation above about 30%; note: 0% is about no effect
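Agonist-mode cell screen: cells plated at 1500/well and incubated overnight at 37 °C, then exposed to library compounds for 90 min at 37 °C. Detection reagent was added for 30–60 min at room temperature, and luminescence was read.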
D1 ag = Allosteric Agonists of the Human D1 Dopamine Receptor: qHTS; HEK293 T-REx D1 cells, calcium flux, agonist mode; activation, % at 2 µM; actives 1% (n = 360,000); AID 504660, 2011; in the data active = activation above about 30%; note: 0% is about no effect
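Inducible HEK293 T-REx D1 cells, force-coupled to calcium signalling, were plated at 4000 cells/well with tetracycline and held overnight at 30 C. After no-wash calcium dye loading, compound-evoked calcium rise over 180 s flagged agonists.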
D3 antag = qHTS of D3 Dopamine Receptor Antagonist: qHTS; D(3) dopamine receptor (Homo sapiens), P35462; D3R cells, DiscoveRx beta-arrestin luminescence, antagonist mode; active compounds read low; max response, negative = inhibition, %; actives 2.5% (n = 360,000); AID 652054, 2013; in the data active = max response below about -50%; inconclusive = no clear call, values can overlap the other calls; note: % is set by controls: 0 for no effect and ±100 for the full control effect
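Cells plated overnight at 1500 cells/well, then exposed to library compounds with dopamine controls for 90 minutes at 37 degrees C. DiscoveRx reagent added for 30–60 minutes at room temperature; luminescence read, quantitative HTS format.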
D1 antagonist = Antagonist of Human D 1 Dopamine Receptor: qHTS; D(1A) dopamine receptor (Homo sapiens), P21728; HEK293 TREx D1 cells, calcium flux, dopamine EC80; active compounds read low; activity change, negative = inhibition, % at 10 µM; actives 3.2% (n = 360,000); in the data active = activity change below about -30%; note: % is set by controls: 0 for no effect and ±100 for the full control effect
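Kinetic fluorescence of a calcium dye serves as the read-out. D1-expressing Hek293 Trex cells, induced overnight at 30 C, are exposed to compound for 180 s before an EC80 dopamine addition, then read 180 s further.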
Starred values were filed as active, the others as inactive. In the library only some 6% were active in any assay of this set; here they are far more common.

How did CCOC(=O)c1ccc(N2C(=O)c3[nH]nc(-c4ccc(C)cc4)c3C2c2ccc(O)c(OCC)c2)cc1 (stereo unspecified) do in these assays?
D1 PAM: 0; D3 ag: -2; D1 ag: 1; D1 antagonist: -3

How did O=C(CCc1ccccc1)N1CCN(S(=O)(=O)c2cccs2)CC1 do in these assays?
D1 PAM: -3; D3 ag: -15; D1 ag: 3; D3 antag: inconclusive; D1 antagonist: -40*

What do the screens show for `CC(C)NC(=O)C1(C)CN(S(C)(=O)=O)CC(=O)N1CCCN1CCOCC1` (stereo unspecified)?
D3 ag: 10; D3 antag: 20

Results for Nc1sc(-c2ccccc2)cc1C(=O)N1CCN(c2ccccc2)CC1 ?
D3 ag: 4; D3 antag: 4

How did C[C@H](CO)N1C[C@H](C)[C@H](CN(C)Cc2ccncc2)Oc2ncc(C#CC3CC3)cc2C1=O do in these assays?
D3 ag: 2; D3 antag: -56*

What do the screens show for `N=C(N)Cc1ccccc1Sc1ccccc1`?
D1 PAM: -8; D3 ag: 1; D1 ag: 5; D3 antag: 3; D1 antagonist: -49*

Results for O=C(Nc1nccs1)c1cc(-c2ccco2)nc2ccccc12 ?
D1 PAM: 2; D3 ag: 8; D1 ag: 1; D3 antag: 6; D1 antagonist: 21

What do the screens show for `CCc1c(C(=O)N2CCCN(C)CC2)csc1C`?
D1 PAM: -7; D3 ag: -16; D1 ag: 0; D3 antag: -14; D1 antagonist: -31*

What do the screens show for `O=C(Nc1ccccc1C(=O)NCCCN1CCOCC1)c1ccc(F)cc1F`?
D1 PAM: 7; D3 ag: 6; D1 ag: 1; D3 antag: 6; D1 antagonist: -7

Results for O=C(NCc1ccc(F)cc1)c1cc2c(=O)n3ccccc3nc2s1 ?
D1 PAM: 1; D3 ag: -20; D1 ag: 14; D1 antagonist: 5

How did COc1ccc(CCN(C)CC(O)COc2c(C)ccc(C)c2C)cc1OC (stereo unspecified) do in these assays?
D1 PAM: -7; D3 ag: -12; D1 ag: 34*; D3 antag: -22; D1 antagonist: -16

What do the screens show for `CC1(Cc2ccc3ccccc3n2)C(=O)Nc2ccc(OC(F)(F)F)cc21` (stereo unspecified)?
D3 ag: 13; D3 antag: 19

How did CCCNC(=O)C1(C)CCCN(Cc2ccc(C(F)(F)F)cc2)C1 (stereo unspecified) do in these assays?
D3 ag: 7; D3 antag: 8

Results for COc1ccccc1-c1cc2c(c3c1ccn3C)C1CCC2C1 (stereo unspecified) ?
D3 ag: -7; D3 antag: -8

What do the screens show for `CCOC(=O)c1c(C)[nH]c(C)c1S(=O)(=O)NCC(=O)N1CCN(c2cc(Cl)ccc2C)CC1`?
D1 PAM: 0; D3 ag: -11; D1 ag: 4; D1 antagonist: -5

How did O=C(NCc1c(Cl)cccc1Cl)c1ccc2nnsc2c1 do in these assays?
D1 PAM: -2; D3 ag: -5; D1 ag: 1; D3 antag: -7; D1 antagonist: -44*

How did Cc1cc2c(c(=O)n1-c1ccccc1)C1O[C@](c3ccsc3)(Cc3cc(C#N)ccc31)O2 do in these assays?
D1 PAM: 3; D1 ag: 0; D1 antagonist: -8

How did COc1ccccc1C(=O)Nc1cccc(C(=O)OCc2cc(=O)n3ccsc3n2)c1 do in these assays?
D1 PAM: 1; D3 ag: -5; D1 ag: 0; D1 antagonist: 4

Results for CCN(CC)CCNC(=O)c1sc2ncccc2c1-n1cccc1 ?
D1 PAM: 0; D3 ag: -19; D1 ag: 5; D1 antagonist: -36*

How did CC(=O)c1ccc(OCC(=O)OCC(=O)c2ccc(S(=O)(=O)N3CCCCC3)cc2)cc1 do in these assays?
D3 ag: -8; D3 antag: -27
